Structures are written as SMILES. Compounds without any hit were thinned out: in the full panel of roughly 83,000, 20% have a hit.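 How to read the values: 0–100, growth inhibition (40 = 60% inhibited); 0, no net growth; -100 to 0, cell death (-40 = 40% of starting cells died; -100 = all dead).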 Values without a mark were called inactive. Active and inactive are the calls of the source. How the source made its calls: active means growth percent below 10; inactive means the rest.

Among the test systems are NCI-H23 lung; NCI-H226 lung; NCI-H322M lung; HOP-62 NSCLC; NCI-H460 lung; HOP-92 NSCLC; NCI-H522 lung; A549/ATCC NSCLC; 786-0 renal; COLO 205 colon; DU-145 prostate; K-562 leukemia; MALME-3M melanoma; MDA-MB-231 breast; RXF 393 renal; SF-268 CNS; SF-295 CNS; SF-539 CNS; UACC-257 melanoma; M14 melanoma.
Holding throughout (test): NCI-60 one-dose screen, 48 h (100 = growth as untreated, 0 = no growth, -100 = all killed)
Common to all, as to conditions: 10 µM unless noted

As to `COc1ccc(OC)c(NC(=O)CCCCCCNC(=O)C(O)(O)C(F)(F)F)c1`, the growth was 48.6% in the assay with NCI-H23 lung; 78.7% in the assay with NCI-H226 lung; 61% in the assay with NCI-H322M lung; 36.8% in the assay on HOP-62 NSCLC; 39% in the assay on NCI-H460 lung; 28.8% in the assay with HOP-92 NSCLC. In addition, the growth was -0.794% (active) in the assay on NCI-H522 lung; 47.7% with A549/ATCC NSCLC; 50% in the assay on 786-0 renal; 10.5% in the assay with COLO 205 colon; 34.9% in the assay on DU-145 prostate; 19.4% in the assay on K-562 leukemia. Further, the growth with MALME-3M melanoma was 24.9%; in the assay on MDA-MB-231 breast it was 61.6%; with RXF 393 renal, 1.79% (active); with SF-268 CNS, 55%; in the assay with SF-295 CNS, 20.6%; in the assay with SF-539 CNS, 46%. In addition, the growth with UACC-257 melanoma is 41.2%; with M14 melanoma, 46.8%.

Consider `CC(C)[C@H]1c2[nH]c3ccccc3c2C[C@H]2C(=O)N(CCCCCCC(=O)NO)CC(=O)N12`, for which the growth in the assay on NCI-H23 lung is 87.6%; in the assay with NCI-H226 lung it was 102%; with NCI-H322M lung it was 88.4%; in the assay on HOP-62 NSCLC, 85.7%; in the assay with NCI-H460 lung, 78.5%; with HOP-92 NSCLC, 74.9%. Also, the growth is 42.8% in the assay on NCI-H522 lung; 98.7% in the assay on A549/ATCC NSCLC; 97.3% in the assay with 786-0 renal; 83.8% with COLO 205 colon; 92.4% with DU-145 prostate; 60.6% with K-562 leukemia. Besides, the growth with MALME-3M melanoma was 31.1%; in the assay with MDA-MB-231 breast, 92.5%; in the assay on RXF 393 renal it was 87%; in the assay with SF-268 CNS, 107%; in the assay on SF-295 CNS it was 95.2%; in the assay with SF-539 CNS it was 73.6%. Also, the growth in the assay with UACC-257 melanoma was 57.7%; in the assay on M14 melanoma, 82.2%.

Take `CN1CCN(Cc2ccc(NC(=O)c3cncc(C#Cc4cnc5ccc(N6CCOCC6)nn45)c3)cc2C(F)(F)F)CC1`: the growth in the assay with NCI-H23 lung was -65.9% (active); in the assay on NCI-H226 lung it was -62.3% (active); with NCI-H322M lung, -11.3% (active); in the assay on HOP-62 NSCLC, -79.7% (active); with NCI-H460 lung, -80.6% (active); with HOP-92 NSCLC, -25.6% (active). Also, the growth with NCI-H522 lung was -79.2% (active); in the assay with A549/ATCC NSCLC, -84.9% (active); in the assay with 786-0 renal, -80.7% (active); with COLO 205 colon, -87.3% (active); in the assay with DU-145 prostate it was -84.7% (active); in the assay on K-562 leukemia it was -0.943% (active). The growth in the assay with MALME-3M melanoma is -86.2% (active); in the assay with MDA-MB-231 breast, -56.4% (active); in the assay on RXF 393 renal it was -77.9% (active); in the assay on SF-268 CNS, -62.1% (active); in the assay with SF-295 CNS, -84.8% (active); in the assay on SF-539 CNS it was -90.8% (active). Also, the growth in the assay with UACC-257 melanoma is -29.5% (active); in the assay with M14 melanoma it was -74.4% (active).

`Brc1cccc(-c2cc(-c3ccc4c(c3)OC=CO4)[nH]n2)c1`: the growth in the assay with NCI-H23 lung is 58.2%; in the assay with NCI-H226 lung, 78%; in the assay with NCI-H322M lung it was 49.8%; in the assay on HOP-62 NSCLC, 58.1%; in the assay on NCI-H460 lung it was 15.1%; in the assay with HOP-92 NSCLC, 96.3%. In addition, the growth in the assay with NCI-H522 lung is 29.4%; in the assay with A549/ATCC NSCLC, 37.5%; with 786-0 renal, 70.4%; in the assay on COLO 205 colon, 36.1%; in the assay on DU-145 prostate, 54.8%; in the assay with K-562 leukemia, 13.6%. Besides, the growth in the assay on MALME-3M melanoma is 25.6%; in the assay with MDA-MB-231 breast it was 53.2%; in the assay with RXF 393 renal, 60.2%; in the assay with SF-268 CNS, 64.6%; in the assay on SF-295 CNS, 38%; in the assay with SF-539 CNS, 49.3%. The growth in the assay with UACC-257 melanoma was 67.5%; with M14 melanoma, 15.7%.

Take `COc1ccc2c(c1)c(/C=N/Nc1ccnc3cc(Cl)ccc13)cn2C`: the growth was -80.5% (active) in the assay with NCI-H23 lung; -52.3% (active) in the assay with NCI-H226 lung; -95.1% (active) in the assay with NCI-H322M lung; -81.1% (active) in the assay on HOP-62 NSCLC; -79.1% (active) in the assay with NCI-H460 lung; -81.7% (active) in the assay with HOP-92 NSCLC. Besides, the growth is -65.4% (active) with NCI-H522 lung; -69.7% (active) with A549/ATCC NSCLC; -81.3% (active) with 786-0 renal; -86.6% (active) in the assay on COLO 205 colon; -93.3% (active) in the assay on DU-145 prostate; -48.1% (active) in the assay with K-562 leukemia. The growth in the assay on MALME-3M melanoma is -77.2% (active); with MDA-MB-231 breast it was -82.8% (active); with RXF 393 renal, -81.1% (active); in the assay with SF-268 CNS, -67.1% (active); in the assay with SF-295 CNS, -84.4% (active); in the assay on SF-539 CNS, -82.9% (active). The growth in the assay with UACC-257 melanoma was -84.2% (active); in the assay on M14 melanoma it was -72% (active).

For `COc1ccc(OC)c(CCn2cncc2-c2c[nH]c3ccc(Cl)cc23)c1`, the growth was 38.1% in the assay on NCI-H23 lung; 59.5% in the assay with NCI-H226 lung; 88.4% in the assay on NCI-H322M lung; 49.5% with HOP-62 NSCLC; 46.1% in the assay on NCI-H460 lung; 20.8% with HOP-92 NSCLC. The growth is 3.34% (active) in the assay with NCI-H522 lung; 33.3% in the assay with A549/ATCC NSCLC; 69.7% with 786-0 renal; 29.8% with COLO 205 colon; 60.5% in the assay on DU-145 prostate; 15.8% in the assay with K-562 leukemia. Moreover, the growth with MALME-3M melanoma is 45.9%; in the assay with MDA-MB-231 breast it was 62.6%; with RXF 393 renal, 62.8%; with SF-268 CNS, 50.5%; in the assay on SF-295 CNS it was 28.9%; with SF-539 CNS, 71.6%. Also, the results for the growth in the assay on UACC-257 melanoma and in the assay on M14 melanoma were 23% and 48.4%, respectively.

`CCOC(=O)c1c(NCC(=O)Nc2cccc([N+](=O)[O-])c2)sc(C(C)=O)c1C`: the growth with NCI-H23 lung was -40.7% (active); in the assay on NCI-H226 lung it was -61.3% (active); in the assay with NCI-H322M lung, 95%; in the assay with HOP-62 NSCLC, 7.61% (active); with NCI-H460 lung it was -29% (active); with HOP-92 NSCLC, -24.7% (active). Further, the growth with NCI-H522 lung was -32% (active); in the assay with A549/ATCC NSCLC, -13.5% (active); with 786-0 renal, -15% (active); in the assay with COLO 205 colon it was -42.9% (active); in the assay on DU-145 prostate, -13.9% (active); in the assay with K-562 leukemia, 8.15% (active). Also, the growth was -21.8% (active) with MALME-3M melanoma; 10.3% with MDA-MB-231 breast; -86.5% (active) in the assay on RXF 393 renal; -17.6% (active) with SF-268 CNS; -11.7% (active) in the assay with SF-295 CNS; -28.8% (active) in the assay on SF-539 CNS. For the same compound, the growth with UACC-257 melanoma was -11.9% (active); in the assay with M14 melanoma, -81.7% (active).

The values are drawn from PubChem BioAssay (NCI).
